The record followed here is article PMC7862700, “An all-to-all approach to the identification of sequence-specific readers for epigenetic DNA modifications on cytosine”.

Common to all, as to assay: DAPPL (digital affinity profiling via proximity ligation, sequencing); 10 mM Tris-HCl pH 7.5, 50 mM NaCl, 1 mM DTT, 4% glycerol, room temperature, 30 min; GST-TFs on glutathione beads, 16-mer random dsDNA library, 0.1% formaldehyde crosslink after washing; high values mean tight binding
The target in one assay is T1, FLI1 (Homo sapiens, UniProt Q01543 1-452).
T1 sequence: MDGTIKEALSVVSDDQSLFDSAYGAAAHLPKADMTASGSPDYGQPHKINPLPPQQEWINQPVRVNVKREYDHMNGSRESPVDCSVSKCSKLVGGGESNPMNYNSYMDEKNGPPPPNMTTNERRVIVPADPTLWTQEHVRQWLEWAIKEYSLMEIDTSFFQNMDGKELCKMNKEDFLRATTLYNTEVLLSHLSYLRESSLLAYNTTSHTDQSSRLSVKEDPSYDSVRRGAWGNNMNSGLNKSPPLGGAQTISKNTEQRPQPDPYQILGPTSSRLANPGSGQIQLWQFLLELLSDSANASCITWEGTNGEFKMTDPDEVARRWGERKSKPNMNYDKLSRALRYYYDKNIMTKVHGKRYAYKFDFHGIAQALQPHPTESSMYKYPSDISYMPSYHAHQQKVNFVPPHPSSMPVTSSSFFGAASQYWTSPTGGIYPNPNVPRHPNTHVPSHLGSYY
The note with it: protein: recombinant; tags: N-terminal GST; dsDNA, one strand shown. The essentials: (§1)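 Beads coated with glutathione captured GST-fused human transcription factors that had been expressed in yeast, and the factors were then given DNA barcodes and pooled with a tag-only sample. The pools were incubated with 200 nmole of a random double-stranded 16-mer DNA library in Tris/NaCl/DTT/glycerol buffer for 30 min at room temperature, washed, crosslinked with 0.1% formaldehyde and proximity-ligated with BsaI/T4 ligase at 37 °C for 1 h. PCR amplification and Illumina NextSeq500 sequencing came last. Binding signal is each hexamer's read frequency for a factor divided by its frequency for the tag-only sample.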

A further assay has as its target T2, ELK1 (Homo sapiens, UniProt P19419 1-428).
T2 sequence: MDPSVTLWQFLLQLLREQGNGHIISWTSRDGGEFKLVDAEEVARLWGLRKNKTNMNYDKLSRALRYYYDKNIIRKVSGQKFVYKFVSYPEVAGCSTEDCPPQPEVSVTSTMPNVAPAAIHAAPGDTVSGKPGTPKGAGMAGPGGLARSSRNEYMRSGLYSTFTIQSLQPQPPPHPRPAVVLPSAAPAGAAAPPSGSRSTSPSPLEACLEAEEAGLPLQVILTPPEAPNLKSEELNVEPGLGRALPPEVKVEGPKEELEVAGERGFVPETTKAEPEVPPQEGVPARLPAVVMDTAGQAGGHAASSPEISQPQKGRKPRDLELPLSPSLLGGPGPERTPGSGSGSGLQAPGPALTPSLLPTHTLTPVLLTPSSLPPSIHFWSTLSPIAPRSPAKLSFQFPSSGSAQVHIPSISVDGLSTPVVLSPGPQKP
The following applies: protein: recombinant; tags: N-terminal GST; dsDNA, one strand shown. The essentials: as §1

In another assay the target is T3, GABPA (Homo sapiens, UniProt Q06546 1-454).
T3 sequence: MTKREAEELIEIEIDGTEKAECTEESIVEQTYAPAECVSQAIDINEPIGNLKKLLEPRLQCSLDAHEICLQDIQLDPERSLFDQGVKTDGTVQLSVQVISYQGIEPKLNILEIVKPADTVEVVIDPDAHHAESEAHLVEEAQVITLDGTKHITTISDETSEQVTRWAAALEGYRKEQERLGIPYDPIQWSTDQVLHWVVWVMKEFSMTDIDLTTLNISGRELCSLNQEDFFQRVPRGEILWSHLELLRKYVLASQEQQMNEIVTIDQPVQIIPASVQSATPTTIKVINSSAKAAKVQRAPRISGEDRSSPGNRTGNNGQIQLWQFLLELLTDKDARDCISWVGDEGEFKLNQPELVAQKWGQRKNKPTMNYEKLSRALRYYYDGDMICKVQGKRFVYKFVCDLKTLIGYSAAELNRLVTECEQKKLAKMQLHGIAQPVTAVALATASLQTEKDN
The note with it: protein: recombinant; tags: N-terminal GST; dsDNA, one strand shown. The essentials: as §1

The target of a further assay is T4, ERG (Homo sapiens, UniProt P11308 1-479).
T4 sequence: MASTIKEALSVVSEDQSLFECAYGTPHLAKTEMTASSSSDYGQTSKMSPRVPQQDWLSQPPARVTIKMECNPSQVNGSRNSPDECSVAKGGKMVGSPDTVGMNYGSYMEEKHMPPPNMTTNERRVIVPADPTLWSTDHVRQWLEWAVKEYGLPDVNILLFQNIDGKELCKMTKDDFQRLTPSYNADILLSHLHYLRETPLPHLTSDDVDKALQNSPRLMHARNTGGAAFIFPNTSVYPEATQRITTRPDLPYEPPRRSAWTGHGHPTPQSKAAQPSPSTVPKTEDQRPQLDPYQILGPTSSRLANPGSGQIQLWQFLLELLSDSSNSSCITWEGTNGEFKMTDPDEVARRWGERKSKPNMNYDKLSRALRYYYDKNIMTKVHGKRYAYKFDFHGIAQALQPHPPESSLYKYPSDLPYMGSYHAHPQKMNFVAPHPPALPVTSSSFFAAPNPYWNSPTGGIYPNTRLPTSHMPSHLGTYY
The note with it: protein: recombinant; tags: N-terminal GST; dsDNA, one strand shown. The essentials:
as §1

In the next assay the target is ELF1 (Homo sapiens, UniProt P32519 1-619). The following applies: protein: recombinant; tags: N-terminal GST; dsDNA, one strand shown. Summed up: as §1
ELF1, sequence (P32519 whole entry): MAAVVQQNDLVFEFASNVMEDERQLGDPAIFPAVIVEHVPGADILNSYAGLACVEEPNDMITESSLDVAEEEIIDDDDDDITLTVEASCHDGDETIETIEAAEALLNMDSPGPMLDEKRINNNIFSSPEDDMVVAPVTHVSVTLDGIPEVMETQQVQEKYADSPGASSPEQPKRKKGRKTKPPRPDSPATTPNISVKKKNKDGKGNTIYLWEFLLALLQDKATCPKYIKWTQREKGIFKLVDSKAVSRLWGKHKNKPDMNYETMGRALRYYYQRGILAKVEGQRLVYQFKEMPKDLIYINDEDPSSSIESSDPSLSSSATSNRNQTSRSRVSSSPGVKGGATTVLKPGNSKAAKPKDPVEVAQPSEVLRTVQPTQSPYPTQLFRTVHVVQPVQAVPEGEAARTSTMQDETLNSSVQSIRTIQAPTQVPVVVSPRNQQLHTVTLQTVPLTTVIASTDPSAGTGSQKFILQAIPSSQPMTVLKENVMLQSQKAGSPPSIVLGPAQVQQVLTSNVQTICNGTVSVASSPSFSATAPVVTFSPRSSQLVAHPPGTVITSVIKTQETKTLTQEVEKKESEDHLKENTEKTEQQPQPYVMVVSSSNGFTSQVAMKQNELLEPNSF
Another assay deals with T5, EHF (Homo sapiens, UniProt Q9NZC4 1-300).
T5 sequence: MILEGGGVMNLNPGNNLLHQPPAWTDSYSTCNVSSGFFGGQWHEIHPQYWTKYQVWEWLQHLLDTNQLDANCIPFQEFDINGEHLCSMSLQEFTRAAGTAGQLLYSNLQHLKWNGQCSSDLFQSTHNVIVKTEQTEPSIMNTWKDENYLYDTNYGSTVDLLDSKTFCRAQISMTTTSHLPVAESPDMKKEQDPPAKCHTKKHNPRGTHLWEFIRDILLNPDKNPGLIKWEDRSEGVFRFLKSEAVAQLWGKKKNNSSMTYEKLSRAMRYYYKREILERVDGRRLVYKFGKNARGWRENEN
The following applies: protein: recombinant; tags: N-terminal GST; dsDNA, one strand shown. The essentials:
as §1

The next assay deals with SPI1 (Homo sapiens, UniProt P17947 1-270). The following applies: protein: recombinant; tags: N-terminal GST; dsDNA, one strand shown. The essentials: as §1
The next assay addresses SPIB (Homo sapiens, UniProt Q01892 1-262). The note with it: protein: recombinant; tags: N-terminal GST; dsDNA, one strand shown. The essentials:
as §1

Another assay deals with T6, ELK3 (Homo sapiens, UniProt P41970 1-407).
T6 sequence: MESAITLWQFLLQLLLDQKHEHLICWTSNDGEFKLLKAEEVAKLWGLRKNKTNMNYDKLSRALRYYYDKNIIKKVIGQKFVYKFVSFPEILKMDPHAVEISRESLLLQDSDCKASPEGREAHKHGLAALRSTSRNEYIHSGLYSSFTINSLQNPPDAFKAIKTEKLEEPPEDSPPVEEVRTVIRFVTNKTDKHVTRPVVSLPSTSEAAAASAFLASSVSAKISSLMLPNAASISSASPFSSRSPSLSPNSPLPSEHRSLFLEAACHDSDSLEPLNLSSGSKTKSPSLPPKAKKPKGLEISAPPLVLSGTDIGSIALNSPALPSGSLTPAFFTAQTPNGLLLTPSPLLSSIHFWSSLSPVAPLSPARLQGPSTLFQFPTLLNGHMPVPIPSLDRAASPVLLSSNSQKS
The note with it: protein: recombinant; tags: N-terminal GST; dsDNA, one strand shown. Summed up:
as §1

For a further assay, the target named is T7, FEV (Homo sapiens, UniProt Q99581 1-238).
T7 sequence: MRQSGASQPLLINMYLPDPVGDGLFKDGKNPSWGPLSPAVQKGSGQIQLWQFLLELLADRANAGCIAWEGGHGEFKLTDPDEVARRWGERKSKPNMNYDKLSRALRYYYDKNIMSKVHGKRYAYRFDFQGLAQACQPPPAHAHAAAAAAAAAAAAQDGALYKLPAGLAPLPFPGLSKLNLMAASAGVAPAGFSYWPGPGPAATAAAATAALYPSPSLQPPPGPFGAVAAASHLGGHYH
The following applies: protein: recombinant; tags: N-terminal GST; dsDNA, one strand shown. Summed up:
as §1

For the next assay, the target named is ETV5 (Homo sapiens, UniProt P41161 1-510). The note with it: protein: recombinant; tags: N-terminal GST; dsDNA, one strand shown. The essentials: as §1
ETV5, sequence (P41161 whole entry): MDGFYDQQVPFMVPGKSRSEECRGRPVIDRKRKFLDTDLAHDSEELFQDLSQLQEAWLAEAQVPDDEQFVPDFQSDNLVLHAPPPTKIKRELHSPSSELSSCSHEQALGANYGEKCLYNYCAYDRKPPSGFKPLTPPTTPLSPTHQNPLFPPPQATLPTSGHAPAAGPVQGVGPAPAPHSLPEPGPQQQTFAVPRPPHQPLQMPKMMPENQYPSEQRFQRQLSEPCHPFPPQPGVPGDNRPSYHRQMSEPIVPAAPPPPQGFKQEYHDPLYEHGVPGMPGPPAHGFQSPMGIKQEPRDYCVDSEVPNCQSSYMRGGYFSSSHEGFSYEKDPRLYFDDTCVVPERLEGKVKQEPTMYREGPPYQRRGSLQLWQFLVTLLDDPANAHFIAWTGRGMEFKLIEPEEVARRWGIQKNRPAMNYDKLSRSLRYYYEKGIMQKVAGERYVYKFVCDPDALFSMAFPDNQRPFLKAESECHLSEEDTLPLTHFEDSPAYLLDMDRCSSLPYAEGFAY
A further assay deals with HSF1 (Homo sapiens, UniProt Q00613 1-529). The note with it: protein: recombinant; tags: N-terminal GST; chain copies: 3; dsDNA, one strand shown. The essentials:
as §1

Another assay has as its target ELF4 (Homo sapiens, UniProt Q99607 1-663). The following applies: protein: recombinant; tags: N-terminal GST; dsDNA, one strand shown. The essentials: as §1
Another assay deals with T8, ELK4 (Homo sapiens, UniProt P28324-2 1-405).
T8 sequence: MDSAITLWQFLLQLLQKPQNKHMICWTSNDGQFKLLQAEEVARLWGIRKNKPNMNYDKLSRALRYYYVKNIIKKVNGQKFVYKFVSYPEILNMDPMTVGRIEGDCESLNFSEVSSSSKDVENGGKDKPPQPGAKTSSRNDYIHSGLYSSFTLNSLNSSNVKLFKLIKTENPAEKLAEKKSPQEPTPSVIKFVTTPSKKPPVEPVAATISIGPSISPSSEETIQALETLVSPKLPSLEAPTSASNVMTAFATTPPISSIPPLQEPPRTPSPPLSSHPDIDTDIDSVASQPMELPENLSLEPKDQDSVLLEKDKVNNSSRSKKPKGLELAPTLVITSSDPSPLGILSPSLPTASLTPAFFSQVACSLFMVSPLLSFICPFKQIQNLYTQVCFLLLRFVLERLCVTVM
The following applies: protein: recombinant; tags: N-terminal GST; dsDNA, one strand shown. Summed up:
as §1

Another assay has as its target T9, ETV2 (Homo sapiens, UniProt O00321 1-342).
T9 sequence: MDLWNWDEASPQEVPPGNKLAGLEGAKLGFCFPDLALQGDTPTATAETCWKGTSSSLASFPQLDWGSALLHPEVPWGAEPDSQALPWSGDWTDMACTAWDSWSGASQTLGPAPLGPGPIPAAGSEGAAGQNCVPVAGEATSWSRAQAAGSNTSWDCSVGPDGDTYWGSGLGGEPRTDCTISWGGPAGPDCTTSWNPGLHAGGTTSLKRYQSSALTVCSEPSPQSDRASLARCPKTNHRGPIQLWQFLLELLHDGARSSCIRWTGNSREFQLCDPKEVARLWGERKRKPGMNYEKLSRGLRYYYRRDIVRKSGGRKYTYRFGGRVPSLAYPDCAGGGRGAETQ
The following applies: protein: recombinant; tags: N-terminal GST; dsDNA, one strand shown. The essentials:
as §1

For a further assay, the target named is T10, ELF3 (Homo sapiens, UniProt P78545 1-371).
T10 sequence: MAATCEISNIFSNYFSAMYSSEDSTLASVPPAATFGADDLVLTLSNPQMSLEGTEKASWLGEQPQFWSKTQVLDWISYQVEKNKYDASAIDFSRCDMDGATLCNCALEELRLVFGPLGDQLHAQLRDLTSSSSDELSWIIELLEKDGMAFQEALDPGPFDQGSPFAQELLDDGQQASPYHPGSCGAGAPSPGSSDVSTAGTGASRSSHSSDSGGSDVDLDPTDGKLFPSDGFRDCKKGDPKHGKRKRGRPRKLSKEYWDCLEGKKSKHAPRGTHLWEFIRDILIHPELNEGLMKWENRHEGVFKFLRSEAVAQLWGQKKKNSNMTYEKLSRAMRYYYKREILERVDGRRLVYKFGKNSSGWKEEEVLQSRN
The note with it: protein: recombinant; tags: N-terminal GST; dsDNA, one strand shown. Summed up:
as §1

Another assay addresses CRX (Homo sapiens, UniProt O43186 1-299). The following applies: protein: recombinant; tags: N-terminal GST; dsDNA, one strand shown. Summed up:
as §1

Another assay addresses ETV1 (Homo sapiens, UniProt P50549 1-477). The following applies: protein: recombinant; tags: N-terminal GST; dsDNA, one strand shown. Summed up:
as §1

ELF4, sequence (Q99607 whole entry): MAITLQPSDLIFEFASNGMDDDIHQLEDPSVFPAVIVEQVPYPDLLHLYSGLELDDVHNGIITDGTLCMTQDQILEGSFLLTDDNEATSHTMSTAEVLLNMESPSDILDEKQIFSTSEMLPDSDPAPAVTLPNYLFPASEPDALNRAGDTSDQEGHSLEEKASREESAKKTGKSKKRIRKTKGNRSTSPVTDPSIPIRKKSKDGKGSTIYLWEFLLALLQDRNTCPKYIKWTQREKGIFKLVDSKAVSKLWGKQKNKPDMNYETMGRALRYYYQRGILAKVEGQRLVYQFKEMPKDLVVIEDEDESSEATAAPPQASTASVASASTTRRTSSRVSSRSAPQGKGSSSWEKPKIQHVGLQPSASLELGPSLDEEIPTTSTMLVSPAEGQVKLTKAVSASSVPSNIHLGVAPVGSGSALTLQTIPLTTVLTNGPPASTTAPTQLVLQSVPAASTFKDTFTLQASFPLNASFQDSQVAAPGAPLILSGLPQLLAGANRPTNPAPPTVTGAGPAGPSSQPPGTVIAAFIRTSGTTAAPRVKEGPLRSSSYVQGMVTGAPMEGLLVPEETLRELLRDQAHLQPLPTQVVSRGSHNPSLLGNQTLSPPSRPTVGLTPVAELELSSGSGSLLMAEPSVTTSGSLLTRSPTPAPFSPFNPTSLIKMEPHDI
CRX, sequence (O43186 whole entry): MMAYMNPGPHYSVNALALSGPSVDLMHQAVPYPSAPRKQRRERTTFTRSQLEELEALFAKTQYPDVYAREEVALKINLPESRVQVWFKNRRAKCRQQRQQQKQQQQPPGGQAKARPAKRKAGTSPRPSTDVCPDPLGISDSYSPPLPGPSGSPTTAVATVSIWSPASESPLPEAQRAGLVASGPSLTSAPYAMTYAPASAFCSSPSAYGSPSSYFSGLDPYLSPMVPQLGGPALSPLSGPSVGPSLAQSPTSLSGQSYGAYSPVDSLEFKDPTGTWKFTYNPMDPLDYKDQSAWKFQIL
HSF1, sequence (Q00613 whole entry): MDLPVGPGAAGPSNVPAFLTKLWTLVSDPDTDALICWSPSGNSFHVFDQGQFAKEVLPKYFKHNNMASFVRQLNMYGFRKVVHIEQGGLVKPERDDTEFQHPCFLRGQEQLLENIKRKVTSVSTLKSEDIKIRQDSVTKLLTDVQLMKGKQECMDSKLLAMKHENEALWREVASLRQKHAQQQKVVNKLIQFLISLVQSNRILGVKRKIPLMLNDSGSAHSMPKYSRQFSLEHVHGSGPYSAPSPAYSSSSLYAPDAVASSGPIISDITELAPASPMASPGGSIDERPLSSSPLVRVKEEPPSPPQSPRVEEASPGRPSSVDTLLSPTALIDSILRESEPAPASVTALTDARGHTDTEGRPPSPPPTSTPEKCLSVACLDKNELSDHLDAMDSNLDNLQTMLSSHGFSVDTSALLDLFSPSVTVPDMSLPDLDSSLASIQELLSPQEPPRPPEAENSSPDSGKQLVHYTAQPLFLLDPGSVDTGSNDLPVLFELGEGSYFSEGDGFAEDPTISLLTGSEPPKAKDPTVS
ETV1, sequence (P50549 whole entry): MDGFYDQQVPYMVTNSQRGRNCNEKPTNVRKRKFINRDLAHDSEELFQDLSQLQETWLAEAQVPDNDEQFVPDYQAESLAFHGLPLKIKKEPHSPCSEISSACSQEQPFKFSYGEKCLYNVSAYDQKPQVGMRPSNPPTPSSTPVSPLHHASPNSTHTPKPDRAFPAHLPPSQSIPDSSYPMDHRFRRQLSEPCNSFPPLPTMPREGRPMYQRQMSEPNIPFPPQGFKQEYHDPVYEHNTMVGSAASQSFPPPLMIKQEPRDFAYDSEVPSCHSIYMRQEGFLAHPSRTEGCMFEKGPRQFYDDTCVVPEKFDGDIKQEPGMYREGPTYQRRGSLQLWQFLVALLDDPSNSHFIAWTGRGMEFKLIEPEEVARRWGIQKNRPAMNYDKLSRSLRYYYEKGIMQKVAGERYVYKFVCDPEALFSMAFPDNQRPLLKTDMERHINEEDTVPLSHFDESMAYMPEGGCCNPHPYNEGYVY
SPIB, sequence (Q01892 whole entry): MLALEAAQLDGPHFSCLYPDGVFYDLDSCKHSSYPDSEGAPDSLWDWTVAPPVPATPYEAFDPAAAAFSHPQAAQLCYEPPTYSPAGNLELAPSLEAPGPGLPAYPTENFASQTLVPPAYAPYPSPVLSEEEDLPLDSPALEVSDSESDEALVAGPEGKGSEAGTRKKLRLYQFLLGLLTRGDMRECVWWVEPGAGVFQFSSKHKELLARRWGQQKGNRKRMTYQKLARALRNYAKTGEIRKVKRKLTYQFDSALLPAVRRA

Take TGACTA: the binding signal with FLI1 is 1.14 fold enrichment (6-mer frequency, TF over GST control); in the assay with ELK1, 1.08 fold enrichment (6-mer frequency, TF over GST control); in the assay with GABPA, 1.08 fold enrichment (6-mer frequency, TF over GST control); with ERG, 1.03 fold enrichment (6-mer frequency, TF over GST control); with ELF1, 1.09 fold enrichment (6-mer frequency, TF over GST control); with EHF, 1.11 fold enrichment (6-mer frequency, TF over GST control). The binding signal with SPI1 was 1.14 fold enrichment (6-mer frequency, TF over GST control); with SPIB, 1.17 fold enrichment (6-mer frequency, TF over GST control); with ELK3 it was 1.14 fold enrichment (6-mer frequency, TF over GST control); in the assay with FEV it was 1.01 fold enrichment (6-mer frequency, TF over GST control); in the assay with ETV5, 1.04 fold enrichment (6-mer frequency, TF over GST control); in the assay with HSF1, 1.04 fold enrichment (6-mer frequency, TF over GST control). The binding signal is 1.09 fold enrichment (6-mer frequency, TF over GST control) in the assay with ELF4; 1.06 fold enrichment (6-mer frequency, TF over GST control) with ELK4; 1.17 fold enrichment (6-mer frequency, TF over GST control) with ETV2; 1.08 fold enrichment (6-mer frequency, TF over GST control) with ELF3; 1.17 fold enrichment (6-mer frequency, TF over GST control) in the assay with CRX; 1.15 fold enrichment (6-mer frequency, TF over GST control) in the assay with ETV1.
